Reference: PubChem BioAssay (Tox21)
Inconclusive results are not listed. The source made the active and inactive calls. The call rests on the fitted dose curve; in most records, active means well fitted cell-killing curve with a large enough effect in the repeat runs; inconclusive means weak or mixed curves, or effect the other way; inactive means flat fitted curve, though single readings scatter.

Experiment: qHTS RealTime-Glo MT Cell Viability Assay in HEK293 cells - 32 hour (AID 1224868); further: nearly all actives have a fitted effect of over 50% in size; on activity change, negative = cytotoxic: top concentration of the series differs between compounds
Conditions: RealTime-Glo luminescence; series mostly up to 76.8 µM; activity change, negative = cytotoxic: at the top concentration
From the text: National Center for Advancing Translational Sciences [NCATS]
NIH Chemical Genomics Center [NCGC]
U.S. Environmental Protection Agency [EPA]
National Institutes of Environmental Health Sciences [NIEHS]
National Toxicology Program [NTP]
U.S. Food and Drug Administration [FDA]
Measure of cell viability is critical in the cell-base assay. Analysis of cell viability is necessary for the characterization of cell responses to cytotoxic drugs and environmental stress. A RealTime-Glo MT Cell Viability Assay to monitor cell viability in real time of continues cell culture during 40 hours of compound treatment was used to screen Tox21 10K library compounds in Hek293 cells. The RealTime-Glo MT Cell Viability Assay is a nonlytic, homogeneous, bioluminescent method to measure cell viability in real time using a simple, plate-based method. The assay involves adding NanoLuc luciferase and a cell-permeant prosubstrate to cells in culture. Viable cells reduce the proprietary prosubstrate to generate a substrate for NanoLuc luciferase. This substrate diffuses from cells into the surrounding culture medium, where it is rapidly used by the NanoLuc Enzyme to produce a luminescent signal. The signal correlates with the number of viable cells, making the assay well suited for cytotoxicity studies.
Tox21 Assay Protocol Summary:
The mixture of Hek293 cell suspension and reagents were dispensed at 600cells/6 ul/well in 1536-well tissue culture treated black solid bottom plates using a Multidrop dispenser. After the assay plates were incubated at a 37 C/5% CO2 incubator for 5 hours, 23 nL of compounds dissolved in DMSO, positive and negative controls was transferred to the assay plate by a pintool work station. The plates were incubated at 37 C for 40 hours. The luminescence intensity were measured at 0h, 8h, 16h, 24h, 32h and 40h time points using ViewLux plate reader during compound treatment.
On the % scale 0 is the no-effect control and ±100 the full control effect; potency means the concentration at half of the fitted maximal effect.

Row | SMILES | activity change, negative = cytotoxic | Potency
1 | CN(C)CCCN1c2ccccc2Sc2ccccc21 | -20% [at 35.3 µM] (inactive) | –
2 | CCCCC(CC)COC(=O)CCCCCCCCC(=O)OCC(CC)CCCC (stereo not given) | 2.21% (inactive) | –
3 | Nc1cccc(S(=O)(=O)c2cccc(N)c2)c1 | -13.1% (inactive) | –
4 | C#Cc1cccc(Nc2ncnc3cc(OCCOC)c(OCCOC)cc23)c1 | -22.7% [at 35.3 µM] (inactive) | –
5 | Cc1nn(C)c(Oc2ccccc2)c1/C=N/OCc1ccc(C(=O)OC(C)(C)C)cc1 | – | 0.0044 µM (active)
6 | COCCCN1CCC(NC(=O)c2cc(Cl)c(N)c3c2OCC3)CC1 | -18% [at 35.3 µM] (inactive) | –
7 | Cc1cccc(C)c1NC(=O)CN(CC(=O)O)CC(=O)O | 7.42% [at 35.3 µM] (inactive) | –
8 | COc1ccc(C(=O)Nc2nc3ccccc3c(NCc3ccccc3)c2C#N)cc1 | -15.5% (inactive) | –
9 | COCC(C)OC(C)=O (stereo not given) | 0.824% (inactive) | –
10 | CCCCCCCCCCCCCCOS(=O)(=O)O | -16.9% (inactive) | –
11 | CNC(=O)CN(CCN(CCN(CC(=O)[O-])CC(=O)NC)CC(=O)[O-])CC(=O)[O-].O.[Gd+3] | 3.57% [at 35.3 µM] (inactive) | –
12 | CCOC(=O)C(O)c1ccccc1 (stereo not given) | 5.21% [at 35.3 µM] (inactive) | –
13 | NS(=O)(=O)c1ccc(N2CCCCS2(=O)=O)cc1 | -0.982% [at 35.3 µM] (inactive) | –
14 | C[N+](C)(C)CCOC(=O)CCC(=O)OCC[N+](C)(C)C | 6.37% [at 35.3 µM] (inactive) | –
15 | CC(C)(C)Cl | 2.29% (inactive) | –
16 | O=[N+]([O-])c1ccc(NCCO)c(OCCO)c1 | -12.7% (inactive) | –
17 | CCOC(=O)c1cccnc1 | 1.94% [at 35.3 µM] (inactive) | –
18 | C=CC(=O)OCCOCCOC(=O)C=C | – | 34.8 µM (active)
19 | CC(=O)[O][Al] | 4.25% (inactive) | –
20 | O=C(O)C1(C(=O)O)CCC1.[NH2-].[NH2-].[Pt+2] | -1.76% [at 35.3 µM] (inactive) | –

Row | SMILES | activity change, negative = cytotoxic | Potency
21 | c1ccc(-c2ccccn2)nc1 | 0.312% (inactive) | –
22 | CC(=O)[O][Al][O]C(C)=O | 3.25% (inactive) | –
23 | OCCN1CCN(CCCN2c3ccccc3C=Cc3ccccc32)CC1 | -29.2% [at 35.3 µM] (inactive) | –
24 | CCC(CC)Nc1ccc(C)c(C)c1 | 1.23% (inactive) | –
25 | O=P(O)(OCc1ccccc1)OCc1ccccc1 | 5.96% (inactive) | –
26 | CC(C)(CO)[N+](=O)[O-] | 1.36% (inactive) | –
27 | CC(C)CC(=O)C1C(=O)c2ccccc2C1=O | 0.555% (inactive) | –
28 | COc1ccc(C(=O)N2CCN(CC(=O)N3CCOCC3)CC2)cc1 | -0.8% [at 35.3 µM] (inactive) | –
29 | C=CC(=O)OCCOc1ccccc1 | 0.523% (inactive) | –
30 | CCCCCCOC(=O)NC(=N)c1ccc(NCc2nc3cc(C(=O)N(CCC(=O)OCC)c4ccccn4)ccc3n2C)cc1 | – | 10.7 µM (active)
31 | C#CCN(C)CCCOc1ccc(Cl)cc1Cl | -25.2% [at 35.3 µM] (inactive) | –
32 | COc1ccc(-c2nc3ccc(C4=NNC(=O)CC4C)cc3[nH]2)cc1 (stereo not given) | – | 8.49 µM (active)
33 | C=C(C)C(=O)OCCO | -0.0716% (inactive) | –
34 | CN(C)c1ccc(CCO)cc1 | – | 30.7 µM (active)
35 | CC(C)(C)OCC1CO1 (stereo not given) | -2% (inactive) | –
36 | CC(COCCO)OCCO (stereo not given) | 5.42% (inactive) | –
37 | COc1cc2nc(N3CCN(C(=O)C4COc5ccccc5O4)CC3)nc(N)c2cc1OC (stereo not given) | – | 21.3 µM (active)
38 | CCCCCCCCCCCCCCCCOS(=O)(=O)O | -25.8% [at 35.3 µM] (inactive) | –
39 | O=[N+]([O-])c1ccc2[nH]ncc2c1 | -16.1% (inactive) | –
40 | COc1ccc2cccc(CCNC(C)=O)c2c1 | -11.1% [at 35.3 µM] (inactive) | –
